# Assay results reported in article PMC5540273 (PLoS ONE, 2017).
# Experiments:
# Details in all cases: concentration: 1 μM, replicates: in singlicate; n = 1
# [1] = test system: IRAK1
# [2] = test system: IRAK3
# [3] = test system: IRAK4
# [4] = test system: ITK
# [5] = test system: JAK1(JH1domain-catalytic)
# [6] = test system: JAK1(JH2domain-pseudokinase)
# [7] = test system: JAK2(JH1domain-catalytic)
# [8] = test system: JAK3(JH1domain-catalytic)
# [9] = test system: T1, JNK1
# T1 construct: gene MAPK8
# [10] = test system: T2, JNK2
# T2 construct: gene MAPK9
# [11] = test system: T3, JNK3
# T3 construct: gene MAPK10
# [12] = test system: KIT-autoinhibited
# [13] = test system: KIT
# [14] = test system: LATS1
# [15] = test system: LATS2
# [16] = test system: LCK
# [17] = test system: LIMK1
# [18] = test system: LIMK2
# [19] = test system: T4, LKB1
# T4 construct: gene STK11
# [20] = test system: T5, LOK
# T5 construct: gene STK10
# 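Note: KINOMEscan kinase panel screen.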
Compound,%Inh [1],%Inh [2],%Inh [3],%Inh [4],%Inh [5],%Inh [6],%Inh [7],%Inh [8],%Inh [9],%Inh [10],%Inh [11],%Inh [12],%Inh [13],%Inh [14],%Inh [15],%Inh [16],%Inh [17],%Inh [18],%Inh [19],%Inh [20]
Cc1ccc(NC(=O)c2ccc(Cl)cc2)cc1-c1ccc(C(=O)Nc2ccncc2)cc1 [GSK1398467],30%,3%,14%,8%,0%,0%,0%,0%,19%,15%,0%,0%,99.4%,0%,0%,68%,0%,3%,0%,0%
CNc1nc(-c2ccc3c(N)n[nH]c3c2)cc(N2C[C@@H](C(=O)NC3CCCCC3)OC[C@H]2C)n1 [GSK2375584],21%,0%,0%,10%,11%,0%,0%,0%,3%,0%,0%,7%,20%,0%,15%,19%,8%,24%,0%,0%
FC(F)(F)c1ccccc1-c1cc(-c2c[nH]nc2-c2ccccn2)ccn1 [GW679396],0%,0%,0%,8%,5%,0%,0%,0%,30%,32%,40%,0%,3%,0%,0%,17%,0%,0%,11%,0%
COc1ccc(Nc2nccc(NCCNC(=O)Nc3cc(C)ccc3C)n2)cc1 [GSK1379899],0%,8%,3%,10%,0%,0%,16%,0%,20%,0%,0%,0%,0%,0%,0%,26%,0%,0%,0%,0%
CCCCc1nn2ncccc2c1-c1ccnc(NC2CC2)n1 [GW684374],28%,13%,12%,0%,7%,0%,0%,0%,63%,84%,82%,0%,67%,0%,0%,17%,33%,34%,0%,0%
Fc1ccc(-c2nc3n(c2-c2ccncc2)CCS3)cc1 [GI98581],3%,4%,0%,5%,10%,0%,0%,0%,73%,96.2%,98.7%,0%,15%,2%,0%,26%,0%,0%,11%,0%
CNCc1ccc2nc(NC(=O)c3ccc(C(C)(C)C)cc3)cn2c1,13%,0%,0%,0%,0%,17%,3%,3%,18%,6%,14%,20%,69%,2%,6%,2%,5%,0%,31%,0%
COc1ccc(CSc2nnc(-c3ccc4nccn4c3)o2)cc1C(F)(F)F,44%,30%,38%,20%,0%,0%,13%,1%,0%,0%,0%,10%,0%,24%,23%,4%,0%,0%,6%,3%
CNc1nc(-c2ccc3c(N)n[nH]c3c2)cc(N2C[C@@H](C(=O)Nc3ccccc3)CC[C@H]2C)n1 [GSK2298859],0%,0%,8%,12%,0%,0%,0%,0%,2%,15%,3%,0%,4%,0%,3%,22%,0%,13%,7%,0%
CC(=O)c1c(C)c2cnc(Nc3ccc(N4CCNCC4)cn3)nc2n(C2CCCC2)c1=O,0%,0%,0%,0%,0%,11%,0%,0%,11%,0%,0%,0%,0%,15%,26%,0%,0%,99.5%,0%,0%
Cc1ccc(NC(=O)Nc2ccc(Cl)cc2)cc1-c1ccc(C(=O)Nc2ccncc2)cc1 [GSK1398472],17%,4%,7%,18%,6%,0%,0%,0%,0%,7%,1%,4%,99.9%,2%,0%,60%,28%,67%,0%,35%
Nc1nccc(-c2c(-c3ccc(F)cc3)ncn2C2CCN(Cc3ccccc3)CC2)n1 [SB-219980],0%,0%,0%,7%,0%,0%,0%,0%,62%,95.2%,95.4%,0%,0%,13%,0%,0%,13%,0%,36%,18%
CS(=O)(=O)CCNCc1nc(-c2ccc3ncnc(Nc4ccc5c(cnn5Cc5ccccc5)c4)c3c2)cs1.Cl.Cl [GW569716],37%,0%,19%,17%,0%,0%,0%,0%,12%,2%,4%,0%,6%,0%,0%,9%,0%,0%,0%,0%
Cc1ccccc1-c1cc(-c2c[nH]nc2-c2ccccn2)ccn1 [GW680061],28%,2%,4%,12%,4%,0%,12%,0%,38%,30%,32%,0%,39%,0%,0%,5%,0%,0%,0%,0%
CC(=O)c1cccc(NC(=O)NC2CCN(c3ccnc(Nc4ccc(F)cc4)n3)C2)c1 (stereo not shown) [GSK1379710],27%,11%,7%,8%,21%,9%,25%,0%,16%,13%,22%,4%,49%,0%,2%,12%,11%,22%,23%,0%
CC(=O)c1c(C)c2cnc(Nc3ccn(C)n3)nc2n(C2CCCC2)c1=O,11%,0%,11%,0%,0%,0%,0%,9%,8%,18%,0%,0%,0%,0%,4%,8%,23%,0%,0%,15%
Cc1ccc(NC(=O)Nc2ccccc2)cc1-c1ccc(C(=O)Nc2ccncc2)cc1 [GSK1398471],0%,0%,0%,8%,31%,0%,0%,0%,11%,29%,8%,0%,99.7%,0%,0%,35%,18%,0%,0%,25%
O=C1NC(=O)C(c2ccc(Cl)cc2)=C1Nc1ccc(O)cc1 [SB-340867],0%,0%,0%,0%,0%,0%,14%,0%,3%,0%,0%,0%,0%,17%,0%,5%,11%,0%,13%,0%
CS(=O)(=O)Cc1ccc(Nc2nccc(-c3c(-c4cccc(NC(=O)C5CCCCC5)c4)nn4ncccc34)n2)cc1 [GSK350559],24%,3%,25%,6%,0%,0%,16%,43%,43%,49%,36%,14%,88%,0%,48%,23%,22%,14%,0%,81%
Cn1cncc1C(=O)NC1CCN(c2ccnc(Nc3ccc(F)cc3)n2)C1 (stereo not shown) [GSK1379717],41%,0%,26%,1%,17%,0%,100%,0%,29%,3%,13%,0%,17%,25%,0%,4%,0%,2%,0%,0%
Cc1ccc(-c2nc(Nc3ccncc3)c3ccccc3n2)s1 [GSK189015],0%,19%,2%,22%,16%,38%,3%,0%,20%,19%,14%,0%,22%,0%,0%,7%,31%,7%,0%,1%

Compound,%Inh [1],%Inh [2],%Inh [3],%Inh [4],%Inh [5],%Inh [6],%Inh [7],%Inh [8],%Inh [9],%Inh [10],%Inh [11],%Inh [12],%Inh [13],%Inh [14],%Inh [15],%Inh [16],%Inh [17],%Inh [18],%Inh [19],%Inh [20]
O=c1cc(N2CCOCC2)nc2n(Cc3cccc(Cl)c3Cl)c3ccccc3n12 [GSK2299009],12%,15%,4%,13%,24%,0%,0%,0%,7%,32%,3%,0%,36%,0%,16%,43%,4%,24%,8%,0%
O=C(Nc1n[nH]c2nc(-c3cccs3)c(Br)cc12)C1CCCC1 [SB-743341],0%,0%,0%,10%,0%,0%,0%,0%,69%,44%,46%,13%,36%,20%,0%,38%,2%,15%,0%,26%
COc1ccc(CSc2nnc(-c3ccc4ncsc4c3)o2)cc1C(F)(F)F,0%,0%,9%,0%,25%,0%,0%,0%,0%,0%,0%,0%,18%,12%,0%,0%,0%,0%,2%,0%
COc1cccc(CNC(=O)NC2CCN(c3ccnc(Nc4ccc(F)cc4)n3)C2)c1 (stereo not shown) [GSK1379723],23%,5%,17%,9%,5%,0%,6%,0%,32%,3%,11%,0%,23%,10%,0%,11%,3%,0%,0%,0%
c1ccc(-c2ccnc3[nH]ccc23)cc1 [SB-693578],64%,0%,43%,18%,1%,2%,69%,76%,32%,0%,11%,0%,1%,0%,53%,7%,6%,0%,0%,0%
CC[C@@H]1CO[C@H](C(=O)Nc2ccccc2)CN1c1cc(-c2ccc3c(N)n[nH]c3c2)nc(NC)n1 [GSK2376236],0%,5%,0%,3%,11%,0%,0%,0%,0%,17%,0%,0%,17%,0%,0%,30%,1%,9%,5%,0%
COc1ccc(Nc2nccc(-c3ccc(NC(=O)c4cc5cc(F)ccc5[nH]4)cc3)n2)cc1 [GSK1229496],10%,0%,0%,0%,0%,0%,18%,0%,4%,9%,3%,0%,11%,0%,1%,0%,38%,7%,15%,0%
CCn1c(-c2c(N)noc2C)nc2cnccc21 [SB-737856],15%,29%,34%,16%,8%,0%,11%,0%,15%,23%,9%,0%,0%,0%,0%,10%,3%,100%,0%,0%
COc1ccc(Nc2nccc(N3CCC(NC(=O)c4cc5ccccc5s4)C3)n2)cc1 (stereo not shown) [GSK1379738],37%,15%,19%,8%,15%,0%,100%,0%,22%,10%,10%,0%,7%,0%,1%,16%,8%,17%,0%,0%
CC(C)c1cc(-c2ccc3c(N)n[nH]c3c2)nc(N)n1 [GSK2250882],31%,4%,0%,11%,0%,8%,0%,0%,21%,30%,8%,0%,9%,0%,0%,9%,0%,0%,14%,0%
NS(=O)(=O)c1cccc(N/C=C2\C(=O)Nc3ccc(S(=O)(=O)Cc4c(Cl)cccc4Cl)cc32)c1 [GSK398099],32%,5%,19%,12%,11%,0%,3%,0%,5%,21%,7%,0%,15%,41%,22%,13%,7%,28%,0%,0%
Fc1ccc(-c2nn3cccc(F)c3c2-c2ccncc2)cc1 [GW475620],9%,2%,0%,0%,10%,30%,17%,0%,61%,93.5%,97.4%,0%,3%,12%,0%,18%,0%,0%,0%,8%
Cc1cnc(N)c(/C=C/c2cncc(C(=O)NCCc3ccc(Cl)cc3Cl)c2)c1.Cl [GSK190937],16%,0%,0%,0%,0%,0%,0%,0%,0%,18%,4%,0%,99.6%,0%,36%,7%,0%,2%,28%,0%
CC(C)c1ccc(O)cc1Nc1ccnc2ccc(C(F)(F)F)cc12 [GW482059],0%,19%,0%,0%,1%,0%,35%,0%,3%,0%,0%,0%,0%,0%,0%,22%,0%,0%,0%,0%
Cc1cccc2c(-c3ccncn3)c(-c3ccc(F)cc3)nn12 [GW515532],0%,8%,3%,7%,5%,6%,36%,0%,33%,74%,74%,0%,6%,0%,11%,17%,0%,0%,0%,0%
COc1nccc(-c2c(-c3ccc(F)cc3)ncn2CCCN2CCOCC2)n1 [SB-282852],3%,0%,0%,53%,36%,0%,4%,12%,41%,61%,51%,20%,0%,0%,27%,25%,0%,0%,0%,45%
CCc1ccc(-c2ccc3c(c2)-c2n[nH]cc2S(=O)(=O)N3C)cc1,0%,0%,0%,0%,18%,14%,3%,0%,1%,0%,0%,0%,7%,0%,0%,4%,0%,0%,17%,3%
O=C(Nc1n[nH]c2nc(-c3cccs3)c(Br)cc12)C1CC1 [SB-735297],0%,0%,0%,0%,13%,21%,20%,0%,40%,15%,9%,0%,5%,11%,3%,16%,26%,0%,0%,18%
COc1ccc2cc(-c3nc(-c4ccccc4C(C)C)[nH]c3-c3ccncc3)ccc2c1 [SB-660566],23%,0%,42%,8%,11%,0%,100%,0%,23%,44%,44%,0%,0%,0%,0%,11%,8%,0%,0%,61%
O=C(Nc1n[nH]c2nc(-c3ccco3)c(Br)cc12)C1CCN(Cc2ccccc2)C1.O=C(O)[C@H](O)[C@@H](O)C(=O)O (stereo not shown) [SB-742034],0%,35%,0%,13%,0%,61%,23%,0%,37%,0%,13%,7%,22%,0%,0%,5%,0%,0%,37%,0%
